# According to PubChem BioAssay:
# Several values for one entry are separate records, joined by “and”; a condition that tells them apart may be missing. Identical values can stand only once. Unmarked numbers belong to inactive results. Activity calls are given as the source filed them.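 The calls were made as follows, unless noted: active = thallium flux through the channel raised or lowered by more than 3 SD from vehicle-only wells, actives on both sides; inactive = the rest.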
# Tested on: not listed separately
# Test: galactose survival enhancers in mitochondrial complex I cybrids – cell-based, galactose medium, ATP luminescence, primary screen (AID 1645843;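 active = z-score of at least 1.8 in each of two replicates, scored against plate mean and spread of sample wells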;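 also: positive z means more ATP and so rescue of galactose-driven cybrid death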)
# Settings: complex I mutant cybrid cells, 72 h, active compounds read high
row,SMILES,z-score
1,COC(=O)[C@H](c1ccccc1Cl)N1CCc2sccc2C1,-0.555 and -0.06
2,COc1ccc(C[C@H](N)C(=O)N[C@H]2[C@@H](O)[C@H](n3cnc4c(N(C)C)ncnc43)O[C@@H]2CO)cc1,-2.25
3,COc1ccc(/C=C/C(=O)Nc2ccccc2C(=O)O)cc1OC,1.34 and 0.925 and 0.79
4,CC1=C(/C=C/C(C)=C/C=C/C(C)=C\C(=O)O)C(C)(C)CCC1,1.53 and -0.905
5,Cc1cccc(C)c1NC(=O)C1CCCCN1C (centres undefined),0.56
6,O=c1ccc2ccc(O)c(O)c2o1,-0.93
7,CN(C)c1nc(N(C)C)nc(N(C)C)n1,0.975 and 0.76 and 0.825
8,CC[C@H]1OC(=O)[C@H](C)[C@@H](O[C@H]2C[C@@](C)(OC)[C@@H](O)[C@H](C)O2)[C@H](C)[C@@H](O[C@@H]2O[C@H](C)C[C@H](N(C)C)[C@H]2O)[C@](C)(OC)C[C@@H](C)C(=O)[C@H](C)[C@@H](O)[C@]1(C)O,-0.33
9,CS(=O)(=O)c1ccc(C2=C(c3ccccc3)C(=O)OC2)cc1,0.26 and 0.525
10,Cc1occc(=O)c1O,0.51
11,Nc1ncnc2c1ncn2[C@@H]1O[C@H](CO)[C@@H](O)[C@@H]1O,-1.35 and 1.67
12,C[N+]1(C)CCCC(OC(=O)C(O)(c2ccccc2)c2ccccc2)C1 (centres undefined),0.49
13,CCc1ccc(CCOc2ccc(CC3SC(=O)NC3=O)cc2)nc1 (centres undefined),0.365 and 1.53
14,C[C@H]1COc2c(N3CCN(C)CC3)c(F)cc3c(=O)c(C(=O)O)cn1c23,-0.45
15,O=[N+]([O-])c1cccc2cn[nH]c12,0.295 and 0.3 and -0.14
16,COc1ccc(-c2cc(=O)c3c(OC)c(OC)c(OC)c(OC)c3o2)cc1OC,0.845

# Tested on: F380Y
# Test: BK channel mutant inhibitors and activators – cell-based, U2OS BacMam, thallium flux, beta subunits, selectivity assay, profiling panel (AID 1259406);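 also: initial slope of Thallos dye fluorescence rise after thallium is added; log ratio against the mean of 0.3% DMSO vehicle wells on the same plate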
# Settings: U2OS BacMam BK variants, at 30 µM
row,SMILES,log fold change Tl+ flux
1,COC(=O)[C@H](c1ccccc1Cl)N1CCc2sccc2C1,-0.0366
2,COc1ccc(/C=C/C(=O)Nc2ccccc2C(=O)O)cc1OC,-0.0454
3,CC1=C(/C=C/C(C)=C/C=C/C(C)=C\C(=O)O)C(C)(C)CCC1,-0.00963
4,Cc1cccc(C)c1NC(=O)C1CCCCN1C (centres undefined),0.0251
5,CN(C)c1nc(N(C)C)nc(N(C)C)n1,0.0102
6,CC[C@H]1OC(=O)[C@H](C)[C@@H](O[C@H]2C[C@@](C)(OC)[C@@H](O)[C@H](C)O2)[C@H](C)[C@@H](O[C@@H]2O[C@H](C)C[C@H](N(C)C)[C@H]2O)[C@](C)(OC)C[C@@H](C)C(=O)[C@H](C)[C@@H](O)[C@]1(C)O,0.0307
7,CNCCC(Oc1ccc(C(F)(F)F)cc1)c1ccccc1 (centres undefined),0.129 (active)
8,CS(=O)(=O)c1ccc(C2=C(c3ccccc3)C(=O)OC2)cc1,0.0227
9,Cc1occc(=O)c1O,0.00693
10,Nc1ncnc2c1ncn2[C@@H]1O[C@H](CO)[C@@H](O)[C@@H]1O,-0.000678
11,CC(C)NCC(O)COc1ccc(CC(N)=O)cc1 (centres undefined),-0.0247
12,C[N+]1(C)CCCC(OC(=O)C(O)(c2ccccc2)c2ccccc2)C1 (centres undefined),0.00904
13,CC(C)NCC(O)COc1cccc2ccccc12 (centres undefined),0.0569
14,CCc1ccc(CCOc2ccc(CC3SC(=O)NC3=O)cc2)nc1 (centres undefined),0.00439
15,CCCCC(=O)N(Cc1ccc(-c2ccccc2-c2nn[nH]n2)cc1)[C@H](C(=O)O)C(C)C,0.0751
16,C[C@H]1COc2c(N3CCN(C)CC3)c(F)cc3c(=O)c(C(=O)O)cn1c23,-0.012
17,O=[N+]([O-])c1cccc2cn[nH]c12,0.0311
18,COc1ccc(-c2cc(=O)c3c(OC)c(OC)c(OC)c(OC)c3o2)cc1OC,0.00321
19,CC(C(=O)O)c1ccc(-c2ccccc2)c(F)c1 (centres undefined),0.0247

# Tested on: F380Y/beta1
# Test: as above
# Settings: U2OS BacMam BK variants, at 30 µM
row,SMILES,log fold change Tl+ flux
1,COC(=O)[C@H](c1ccccc1Cl)N1CCc2sccc2C1,0.0174
2,COc1ccc(/C=C/C(=O)Nc2ccccc2C(=O)O)cc1OC,-0.00383
3,CC1=C(/C=C/C(C)=C/C=C/C(C)=C\C(=O)O)C(C)(C)CCC1,-0.0325
4,Cc1cccc(C)c1NC(=O)C1CCCCN1C (centres undefined),0.0319
5,CN(C)c1nc(N(C)C)nc(N(C)C)n1,0.0385
6,CC[C@H]1OC(=O)[C@H](C)[C@@H](O[C@H]2C[C@@](C)(OC)[C@@H](O)[C@H](C)O2)[C@H](C)[C@@H](O[C@@H]2O[C@H](C)C[C@H](N(C)C)[C@H]2O)[C@](C)(OC)C[C@@H](C)C(=O)[C@H](C)[C@@H](O)[C@]1(C)O,0.0264
7,CNCCC(Oc1ccc(C(F)(F)F)cc1)c1ccccc1 (centres undefined),0.157 (active)
8,CS(=O)(=O)c1ccc(C2=C(c3ccccc3)C(=O)OC2)cc1,0.00163
9,Cc1occc(=O)c1O,0.0152
10,Nc1ncnc2c1ncn2[C@@H]1O[C@H](CO)[C@@H](O)[C@@H]1O,0.0507
11,CC(C)NCC(O)COc1ccc(CC(N)=O)cc1 (centres undefined),0.000846
12,C[N+]1(C)CCCC(OC(=O)C(O)(c2ccccc2)c2ccccc2)C1 (centres undefined),-0.0251
13,CC(C)NCC(O)COc1cccc2ccccc12 (centres undefined),-0.00888
14,CCc1ccc(CCOc2ccc(CC3SC(=O)NC3=O)cc2)nc1 (centres undefined),0.0033
15,CCCCC(=O)N(Cc1ccc(-c2ccccc2-c2nn[nH]n2)cc1)[C@H](C(=O)O)C(C)C,-0.0013
16,C[C@H]1COc2c(N3CCN(C)CC3)c(F)cc3c(=O)c(C(=O)O)cn1c23,0.0152
17,O=[N+]([O-])c1cccc2cn[nH]c12,0.0616
18,COc1ccc(-c2cc(=O)c3c(OC)c(OC)c(OC)c(OC)c3o2)cc1OC,0.0362
19,CC(C(=O)O)c1ccc(-c2ccccc2)c(F)c1 (centres undefined),0.0374
